From PMC6602471 come the findings set out here.

In this experiment the target is RUNX1 (Homo sapiens, UniProt Q01196 1-453). As to the kind of experiment: custom PBM; custom protein-binding microarray; buffer, salt, pH and temperature not stated; high values mean tight binding. Conditions: dsDNA, one strand shown.
Chain of RUNX1 (Q01196 whole entry): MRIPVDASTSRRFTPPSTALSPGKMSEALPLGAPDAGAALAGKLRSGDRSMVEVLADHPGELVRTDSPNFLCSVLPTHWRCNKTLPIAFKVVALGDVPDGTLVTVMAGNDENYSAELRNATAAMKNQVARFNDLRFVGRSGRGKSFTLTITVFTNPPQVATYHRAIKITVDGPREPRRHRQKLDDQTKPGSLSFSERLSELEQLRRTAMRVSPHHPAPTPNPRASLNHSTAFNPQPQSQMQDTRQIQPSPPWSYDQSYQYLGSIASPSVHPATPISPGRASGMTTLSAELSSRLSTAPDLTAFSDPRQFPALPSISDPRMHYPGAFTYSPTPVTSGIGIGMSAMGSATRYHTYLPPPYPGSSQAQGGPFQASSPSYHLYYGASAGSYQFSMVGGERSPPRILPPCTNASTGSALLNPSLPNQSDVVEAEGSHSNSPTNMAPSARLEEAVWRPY
For the sequence “GCGCACATTTCCCGCAAATCATACACGCACACATACACATACACACATACACATACGCAC”, the binding signal is 11.1 log fluorescence intensity.
For “CGCGCACTCTGTGGATGCGCACATACGCACACATACACATACACACATACACATACGCAC”, the binding signal is 10.9 log fluorescence intensity.
The result for “GCATACCGCTGACGTCAGCCACATACGCACACATACACATACACACATACACATACGCAC” reads 10.9 log fluorescence intensity.
Next, “CGCGCAATCTGTGGTTGCGCACATACGCACACATACACATACACACATACACATACGCAC”: 11.1 log fluorescence intensity; “GCATACGGCTAACGTCAGCCACATACGCACACATACACATACACACATACACATACGCAC”: 11 log fluorescence intensity; “CGCGCACGCTGTGGTTGCGCACATACGCACACATACACATACACACATACACATACGCAC”: 11.2 log fluorescence intensity.
On to “GCATACGGCTGACGTCAGTCACATACGCACACATACACATACACACATACACATACGCAC”, for which the binding signal is 10.9 log fluorescence intensity.
Next, “GCATACGGCTGCCGTCAGCCACATACGCACACATACACATACACACATACACATACGCAC”: 11 log fluorescence intensity; “CGCGCACTCTGTGGCTGCGCACATACGCACACATACACATACACACATACACATACGCAC”: 10.9 log fluorescence intensity; “GCGCACATTTCCCGTAAATGATACACGCACACATACACATACACACATACACATACGCAC”: 10.9 log fluorescence intensity.
The result for “GCATACGGGTGACGTCAGCCACATACGCACACATACACATACACACATACACATACGCAC” reads 10.9 log fluorescence intensity; that for “GCATACGGCTCACGTCAGCCACATACGCACACATACACATACACACATACACATACGCAC”, 10.9 log fluorescence intensity; that for “GCATACGACTGACGTCAGCCACATACGCACACATACACATACACACATACACATACGCAC”, 11 log fluorescence intensity.
Next, “CGCGCACTCTGTGCTTGCGCACATACGCACACATACACATACACACATACACATACGCAC”: 10.9 log fluorescence intensity.
